Measured values as given in publication PMC12136788.
Positions count from the first letter of the chain named. Over roughly 24,000 sequences, “enrichment r” has its median near 0.99; the highest 2% begin near 3.7. What follows is part of a selection rich in the highest values, with near analogues and random picks from the rest.

B1: chr7:112757510:112757511:-_ENSG00000214194_ENST00000397764|hu_mus|FALSE|FALSE (ssRNA)
RNA: GGGAGUUCUACAGUCCGACGAUCCUUUCUUGCGUAUAUCCCCAAGCAAGCACAGAUGCCGGUAAUGCUGAGAACCACACCUAAUAAGAGUGCAAUCGCGUCUCCAGCUUCCACUGCUUCAACAACAGGCAGGAUCAAAAGCAGCAACAGAGGAUUGAGCAUCA
B2: chr9:49312907:49312908:-_ENSMUSG00000039542_ENSMUST00000166811|mus_hu|motif|central (ssRNA)
RNA: GGGAGUUCUACAGUCCGACGAUCAGCUGCAAUUUGGCAUUCGUCCUAUAAAAUAAGAGUCUACGUGGGAAUUGAAUUCAGCGGGAAAGGGUGACACACUUUGCAUACUGAACAAAUACAAAGUGAACAGAAAUUAUAACUUAUCAACAGAGGAUUGAGCAUCA
B3: chr6:168291551:168291552:+_ENSG00000130396_ENST00000400822|hu_hu|motif|central (ssRNA)
RNA: GGGAGUUCUACAGUCCGACGAUCGUGUUUCUUGGUUUUCUUUGGGAUGUGGUCUGGUGGCCUCCUCUUCAACUGAAAGACGGAAAUCCCUUUGUCACUUGGCCAUUCCCUGAAGAUUUGUAAAGGACACUCAUCAUCAUCAAGCAACAGAGGAUUGAGCAUCA
B4: 19737984_19738104_982_3pUTR_ENSG00000105849_ENST00000222567|human|control|control (ssRNA)
RNA: GGGAGUUCUACAGUCCGACGAUCGGUGGGGUAAAUUCGGCCUCUUCACUGUGUUUUCUUUUCUUUUUUUUCUUUUUAUGGUCACUUUGGUAACCACUGGAGUCACUGCCUUGGAAAACAGGGUCCUGGUCCUGAACUUCCUGGCAACAGAGGAUUGAGCAUCA
B5: chr1:220276048:220276049:+_ENSG00000067704_ENST00000302637|hu_hu|hu_hu_hu_mus_True|18_78 (ssRNA)
RNA: GGGAGUUCUACAGUCCGACGAUCGCAAAUUGCCUGGUUGGCGGGAAUUGUCCAAGGUUGUGUGGUCCAAACUAAAACGCUAACAGGGGAUGAGGCAUCUGUAAGAGACUCCAACUUUGGAGAAGGCCUCAGGAGGGGGAAUCUCAACAGAGGAUUGAGCAUCA
B6: chr14:102368134:102368135:+_ENSG00000078304_ENST00000445439|hu_hu|hu_hu_hu_mus_True|68_88 (ssRNA)
RNA: GGGAGUUCUACAGUCCGACGAUCAAGAGGCUCCAUGAUCUUCACAAAUUCUGAUGGUUCAAUUACAUCUAAAAUCUCUUCUAAUUCAUUUAAGAACAUUACUUCUUUUGGACUGUGAGUCUUUGGCCAGUAUUUGAGAAGUGCCAACAGAGGAUUGAGCAUCA
B7: chr16:75327710:75327711:-_ENSG00000153774_ENST00000283882|hu_hu|FALSE|FALSE (ssRNA)
RNA: GGGAGUUCUACAGUCCGACGAUCAUUUAAGGACAAAUUUUUAAAAGUAAAGUGAAUGAAACCAUUUGUGAUUAAGAUACAUAGACAGAACUUCAAUGUAGAAAAAAAAAAGACCUUGCUGGGAAACAGAUGAUGAGAAACACUCAACAGAGGAUUGAGCAUCA
B8: chr19:58207738:58207739:+_ENSMUSG00000054843_ENSMUST00000077282|mus_mus|motif|central (ssRNA)
RNA: GGGAGUUCUACAGUCCGACGAUCUAAUUGGCCACAGAGUUAACAGUAGUGUGUGACAUUGCAUUAAUUCCAUAAUUAUCGGAAAUUCAAAAAUUUUAAAGUUUUAAGAACCUGGGGGAUUCACAGUGGAUGAGGCCUGACAGCCAACAGAGGAUUGAGCAUCA
B9: chr6:114281168:114281169:-_ENSG00000196591_ENST00000368632|hu_hu|hu_hu_hu_mus_True|8_98 (ssRNA)
RNA: GGGAGUUCUACAGUCCGACGAUCUUCCAUUUUUCGGUAUAAGCCAUAAUUUAGCAGCAAGUUAUGAGUCAUCCGGAUUCUAUGAGGCUUCAUGGGAUGACCCUGGCCAUAAUAAUAAUUGCCAAUAUCACAGAUUCAGUAGUACAACAGAGGAUUGAGCAUCA
B10: chr5:143664956:143664957:-_ENSMUSG00000029580_ENSMUST00000100497|mus_mus|FALSE|FALSE (ssRNA)
RNA: GGGAGUUCUACAGUCCGACGAUCAUACAUCAAGUUGGGGGGACAAAAAAAAGGGAGGCCUCAGACCUGGGCCAUUCAGAAAUUAAAAACAAAAAUGAAGUAUUAAGGCGGAAGAUUUAAAAAAAUUUUUGCAGUACAUAAUUUCAACAGAGGAUUGAGCAUCA
B11: chr10:35314101:35314102:-_ENSG00000108094_ENST00000537177|hu_hu|FALSE|FALSE (ssRNA)
RNA: GGGAGUUCUACAGUCCGACGAUCUUCACCUGUACACAGAUAAUGUAACCAUGUAAGUUUCCUUCCACUGAAAUGUUGGCUAUAAAAUAAUUCAAACAUCUGUACACUUUUUUCUAAUUCCUGGGGAAUUGCAAACGUAGAUGACAACAGAGGAUUGAGCAUCA
B12: chr5:143664956:143664957:-_ENSMUSG00000029580_ENSMUST00000100497|mus_hu|FALSE|FALSE (ssRNA)
RNA: GGGAGUUCUACAGUCCGACGAUCUCUCAAGUUGGGGGACAAAAAAGGGGGAAGGGGGGGCACGAAGGCUCAUCAUUCAAAAUAAAACAAAAUAAAAAAGUAUUAAGGCGAAGAUUAAAAAAAUUUUGCAUUACAUAAUUUACACAACAGAGGAUUGAGCAUCA
B13: chr14:102368134:102368135:+_ENSG00000078304_ENST00000445439|hu_hu|hu_hu_hu_mus_True|48_68 (ssRNA)
RNA: B6 RNA with U48C, A87G
B14: chr4:144460044:144460045:+_ENSG00000153147_ENST00000283131|hu_mus|hu_hu_hu_mus_False|98_98 (ssRNA)
RNA: GGGAGUUCUACAGUCCGACGAUCACGGUCCAUAGCCUGAAGAUCUACUUGCGGAUUCCAAUCUGAGUCAUAUAAAAUGACUACAUCAGCAGUUGCAAGAUUGAUGCCCAGACCACCAGCACGUGUGCUUAGCAUAAAUACAAACAACAGAGGAUUGAGCAUCA

biological target: T1, UNK ZnF1-3 (human, UniProt Q9C0B0 31-174); assay: nsRBNS (natural sequence RNA bind-n-seq); RBNS binding buffer (assumed for nsRBNS): 25 mM Tris pH 7.5, 150 mM KCl, 3 mM MgCl2, 0.01% Triton X-100, 500 ug/ml BSA, 20 U/ml SUPERase-In, 4 C; UNK is unkempt and MSI1 is Musashi-1; names of the RNAs are library labels; protein concentration not given here; high values mean tight binding
T1 sequence: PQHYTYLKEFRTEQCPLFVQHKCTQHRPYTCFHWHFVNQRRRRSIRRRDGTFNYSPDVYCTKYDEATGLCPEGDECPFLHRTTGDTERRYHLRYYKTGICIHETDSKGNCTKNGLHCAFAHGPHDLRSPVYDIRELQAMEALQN

Binder | binding signal
B1 | 1.38 enrichment R
B2 | 3.41 enrichment R
B3 | 0.53 enrichment R
B4 | 0.463 enrichment R
B5 | 2.05 enrichment R
B6 | 0.758 enrichment R
B7 | 1.71 enrichment R
B8 | 4.11 enrichment R
B9 | 0.99 enrichment R
B10 | 6.75 enrichment R
B11 | 1.11 enrichment R
B12 | 8.16 enrichment R
B13 | 0.708 enrichment R
B14 | 1.14 enrichment R
